# Autofluor counter: flagged as autofluorescent in microsphere protease counterscreen | compound autofluorescence counterscreen, microsphere flow cytometry; active compounds read high | fluorescence intensity (test concentration not listed) | 3.1% of 360,000 active | AID 624483; in the data active = fluorescence intensity above about 16000; inconclusive = no clear call, values can overlap the other calls
# GDH-TPI counter: counter-screen for M. tuberculosis FBA inhibitors: GDH-TPI coupled enzymes | GDH-TPI coupled enzyme counterscreen, NADH absorbance | inhibition, % at 4.8 µM | 1.2% of 360,000 active; in the data active = inhibition above about 30%;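 also: 0% = DMSO wells and 100% = wells lacking the enzyme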
# FBA Mtb inh: inhibits M. tuberculosis FBA enzyme; purified M. tuberculosis FBA, fluorescence read-out; AID 588726; P9WQA3; 2.3% of 360,000 active; inhibition, % at 1 µM; in the data active = inhibition above about 27%;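 also: 0% = vehicle and 100% = reference inhibitor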
# Target sequence (P9WQA3 whole entry, looked up): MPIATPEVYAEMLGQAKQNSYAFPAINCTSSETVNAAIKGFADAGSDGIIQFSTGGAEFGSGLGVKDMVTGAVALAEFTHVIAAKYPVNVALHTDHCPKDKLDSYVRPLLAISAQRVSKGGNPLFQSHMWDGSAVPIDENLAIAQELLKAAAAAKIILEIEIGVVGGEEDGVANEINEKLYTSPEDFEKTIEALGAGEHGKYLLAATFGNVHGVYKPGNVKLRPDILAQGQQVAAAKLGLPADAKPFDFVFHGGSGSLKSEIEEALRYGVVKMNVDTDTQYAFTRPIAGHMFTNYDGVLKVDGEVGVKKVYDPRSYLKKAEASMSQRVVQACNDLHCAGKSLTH
# BoNT-A LC inh2: blocks Botulinum neurotoxin A light chain protease; multiplex microsphere protease substrate cleavage, flow cytometry; inhibition, % at 10 µM; 0.17% of 360,000 active; AID 588499; also: plate controls were buffer without enzyme for full effect and enzyme alone for no effect
# Anthrax LF inh2: inhibitors of Bacillus anthracis lethal factor protease; P15917; multiplex microsphere protease cleavage assay, LF; inhibition, % at 10 µM; 0.12% of 360,000 active; also: plate controls were buffer without enzyme for full effect and enzyme alone for no effect
# BoNT F protease: BoNT F light chain protease inhibition. 0.22% of 360,000 active. Multiplex microsphere protease cleavage assay, flow cytometry. AID 588497. inhibition, % at 10 µM; in the data active = inhibition above about 35%, passing the limit was not always enough; inconclusive = no clear call, values can overlap the other calls; also: plate controls were buffer without enzyme for full effect and enzyme alone for no effect
# The depositor's hits bear a star; ? = inconclusive; . = no result shown; + = active, no number; ! = not active in a repeat. Only some compounds are listed: those with a hit (about 6.7% of all), similar ones and a draw of the others. Rule as the data show it, unless noted: active = inhibition above about 30%; inconclusive = no clear call, values can overlap the other calls; inactive = below that.
SMILES,Autofluor counter,GDH-TPI counter,FBA Mtb inh,BoNT-A LC inh2,Anthrax LF inh2,BoNT F protease
Cc1ccc(-c2cnc(-c3ccncc3)o2)cc1,16012,19,+,1,-4,0
Cn1c(O)c(C=NC2CCN(Cc3ccccc3)CC2)c(=O)[nH]c1=O,3960,0,-5,?,-8,?
COC(=O)Nc1c(C)nn(Cc2ccccc2C)c1C,7821,2,-1,0,0,-1
CSCC[C@@H](C(=O)NCc1cccs1)N1Cc2ccccc2C1=O,6286,-1,1,0,-2,-10
CCNC(=O)C1CCCN(c2nc(C)cc(C)n2)C1 (stereo not drawn),4365,11,10,0,-1,-2
Cn1c(=O)c(=O)n(C)c2cc(S(=O)(=O)Nc3ccc4c(c3)OCCO4)ccc21,22407*,7,0,?,-2,-2
Cc1c(Cl)ccc2c(C(N)=O)cc(-c3ccccn3)nc12,4672,2,0,0,-1,-5
CCOc1ccc(CCNS(=O)(=O)c2c(C)nc3scc(C)n3c2=O)cc1OCC,3103,33*,-1,-6,-11,-44
COC1CCCN(Cc2c(C(=O)N3CCc4ccccc4C3)nc3ccc(Cl)cn23)C1 (stereo not drawn),4989,7,0,-3,-1,-8
COc1ccc2c3c([nH]c2c1)C1CC2C(CC(O)C(OC)C2C(=O)O)CN1CC3 (stereo not drawn),4413,-3,4,2,-31,-55
CCc1nc(N2CCOCC2)c(C#N)c2c1COC(C)(C)C2,3189,10,46*,0,1,2
COC(=O)c1nn(-c2ccc(OC)cc2)c(=O)cc1Oc1cccc(Cl)c1,20164*,-2,-1,?,0,-4
Cc1cc(-c2n[nH]c(=S)n2/N=C/C=C/c2ccco2)n[nH]1,3540,9,1,1,18,?
CCC(=O)N1CN(S(=O)(=O)c2ccc(C)cc2)CC1C (stereo not drawn),21656*,-10,0,-3,-2,-3
N#CCOC(=O)/C=C/c1ccc2c(c1)OCO2,3854,38*,13,0,2,-5
COC(=O)c1ccc(-n2nnnc2SCC(=O)Nc2ccccc2C(=O)OC)cc1,2799,-8,2,0,-2,-8
COc1cc(C2Oc3cc(C4Oc5cc(O)cc(O)c5C(=O)C4O)ccc3OC2CO)ccc1O (stereo not drawn),6143,36*,-2,0,-2,-10
CC12CCC(=O)N1C(C(=O)NNC(=O)c1ccccc1F)CS2 (stereo not drawn),5129,5,1,3,1,-4
COc1ccc(-n2c(SCC(=O)N3CCCCC3)nnc2-c2cccnc2)cc1,8520,-9,0,1,3,-1
COc1ccc(-c2coc3cc(OC(=O)N4CCOCC4)ccc3c2=O)cc1,4528,2,0,0,-3,0
COc1ccc(CCNc2ccncn2)cc1OC,23028*,-5,2,2,0,3
CC(=O)Nc1nonc1NC(=O)CSc1ccccn1,?,-6,2,0,-3,-6
CCc1c(C)c2ccc(O)c(CN3CCCC3)c2oc1=O,3159,34*,.,-1,-3,6
CCc1cc(C(=O)N/N=C/c2c(C)[nH]c3ccccc23)cs1,2408,32*,4,-1,1,-3
O=C(N/N=C/c1cccs1)/C(=C/c1ccccc1)NC(=O)c1ccccc1,9560,42*,0,2,3,3
SMILES,Autofluor counter,GDH-TPI counter,FBA Mtb inh,BoNT-A LC inh2,Anthrax LF inh2,BoNT F protease
c1ccc(Cn2nnc3c(N4CCN(Cc5ccc6c(c5)OCO6)CC4)ncnc32)cc1,24167*,2,1,-1,-1,-4
O=C(Nc1ccccc1-c1nnc(SCc2ccc(Cl)cc2)o1)c1ccccc1,22262*,6,-2,1,-3,-1
COc1ccc(/C=C(\NC(=O)c2ccccc2)C(=O)NCc2cccnc2)cc1,3994,-1,0,-5,0,-20
COc1ccccc1NC(=O)CSc1nc(C)c2c(c1C#N)CCCC2,23495*,-4,-6,-2,-1,-2
CCOC(=O)C1CCCN(C(=S)Nc2ccc(C)cc2C)C1 (stereo not drawn),16244*,5,2,0,-1,-2
COc1ccc(CNC(=O)Nc2ccc3c(c2)c(=O)n(C)n3Cc2cc(C)cc(C)c2)cc1,2970,11,168*,0,4,5
Cc1cccc(-n2nc3c(c2NC(=O)c2ccco2)CSC3)c1C,20718*,-6,2,0,-3,2
C/C(NCCc1ccccc1)=C1/CCOC1=O,3885,7,2,0,4,8
